An excerpt weighted towards active compounds, which were near 3.3% of everything screened.
eIF4E 4G PPI = eIF4E/eIF4G interaction inhibition in translation initiation; AID 782; TR-FRET eIF4E-eIF4GI(517-606) binding, 2 h; inhibition, % at 21.7 µM; actives 0.37% (n = 220,000);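 note: 0% = full FRET control wells and 100% = background wells lacking eIF4GI fragment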
Mcl-1 Bim block = inhibitors of Bim-Mcl-1 interaction, human. Bead-based flow cytometry, Bim peptide-Mcl-1 binding. Q07820. actives 0.1% (n = 190,000). inhibition, % at 10 µM; in the data active = inhibition above about 40%;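 note: 0% = no compound tracer wells and 100% = peptide blocker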
Target sequence (Q07820 whole entry, looked up): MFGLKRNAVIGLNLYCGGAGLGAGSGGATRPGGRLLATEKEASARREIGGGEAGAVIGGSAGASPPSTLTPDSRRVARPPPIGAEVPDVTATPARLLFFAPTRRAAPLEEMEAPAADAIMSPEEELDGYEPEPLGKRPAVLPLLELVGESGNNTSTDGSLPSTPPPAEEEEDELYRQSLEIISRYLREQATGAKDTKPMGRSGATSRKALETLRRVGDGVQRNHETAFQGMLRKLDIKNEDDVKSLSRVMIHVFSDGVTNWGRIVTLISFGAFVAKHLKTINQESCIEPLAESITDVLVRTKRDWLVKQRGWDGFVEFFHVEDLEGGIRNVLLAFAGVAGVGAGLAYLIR
14-3-3 Bad PPI = disrupts binding of bovine 14-3-3 zeta to phospho-Bad peptide; P63103; TR-FRET 14-3-3zeta/Dy647-pBad peptide displacement, 1 h; inhibition, % at 21.7 µM; actives 0.71% (n = 220,000); AID 781;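 active = inhibition above about 70%, limit read from the data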;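 note: 0% = full 14-3-3 plus peptide FRET controls and 100% = background without 14-3-3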
Target sequence (P63103 whole entry, looked up): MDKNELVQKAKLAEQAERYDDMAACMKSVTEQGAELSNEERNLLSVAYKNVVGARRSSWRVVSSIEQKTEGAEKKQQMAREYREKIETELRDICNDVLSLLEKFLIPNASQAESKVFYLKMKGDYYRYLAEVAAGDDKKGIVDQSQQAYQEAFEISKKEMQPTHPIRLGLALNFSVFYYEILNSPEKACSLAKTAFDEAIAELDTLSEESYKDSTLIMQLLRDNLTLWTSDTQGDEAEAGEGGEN
Mcl1 Noxa PPI = Mcl-1/Noxa interaction inhibition | TR-FRET Mcl-1/Noxa peptide binding, 2 h | actives 1.5% (n = 220,000) | inhibition, % at 21.7 µM | Q07820;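 active = compounds that cut the protein-peptide binding signal by more than 50% relative to plate controls in a single-dose test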;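 note: His-tagged Mcl-1 with rhodamine Noxa BH3 peptide and terbium anti-His antibody; 0% = Mcl-1 plus Noxa peptide wells and 100% = peptide-only wells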
Mcl1-Bid inh = disrupts binding of human Mcl-1 to Bid peptide. Q07820. TR-FRET Mcl-1/Bid-Dy647 peptide binding, 1536-well. inhibition, % at 21.7 µM. actives 0.97% (n = 220,000). AID 1021;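 active = compounds that cut the binding signal by more than half at the single screening dose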;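 note: His-tagged Mcl-1 with europium anti-His antibody binding Bid BH3 peptide; 0% = Mcl-1 plus peptide wells and 100% = peptide-only wells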
NCF1 inh = p47phox (human) inhibition | p47phox/p22phox peptide binding, fluorescence polarization, 2 h | inhibition, % at 24.7 µM | actives 0.53% (n = 220,000) | AID 1274;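 note: 0% = p47phox with labelled peptide and 100% = labelled peptide alone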
* hit, by the source's call; [ ] = another dose, or the depositor's remark.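 Rule for the calls, unless noted: active = inhibition above about 30% (limit read from the data); inactive = the rest.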

For CCOC(=O)C(C)On1c(-c2ccccc2)nc2ccc([N+](=O)[O-])cc21 (centres undefined) the results were eIF4E 4G PPI 13, Mcl-1 Bim block 0, 14-3-3 Bad PPI 2, Mcl1 Noxa PPI 15, Mcl1-Bid inh 31 and NCF1 inh -2.
CC(=O)N1CCc2c(sc(NC(=O)c3ccc([N+](=O)[O-])o3)c2C#N)C1 was read as eIF4E 4G PPI 8, Mcl-1 Bim block -5, 14-3-3 Bad PPI 5, Mcl1 Noxa PPI 53*, Mcl1-Bid inh -33 and NCF1 inh -12.
CCOc1ccc(S(=O)(=O)Nc2ccc(O)c(Sc3ncn[nH]3)c2)cc1 was read as eIF4E 4G PPI -2, Mcl-1 Bim block -1, 14-3-3 Bad PPI -12, Mcl1 Noxa PPI 9, Mcl1-Bid inh -23 and NCF1 inh -2.
`CSc1nc(-c2ccc(N(C)C)cc2)c(C#N)c(=O)n1C` gave eIF4E 4G PPI -2, Mcl-1 Bim block 0, 14-3-3 Bad PPI 1, Mcl1 Noxa PPI 6, Mcl1-Bid inh -15 and NCF1 inh -13.
C=CCn1c(=NC(=O)c2ccc(S(=O)(=O)N3CCc4ccccc4C3)cc2)sc2cc(S(N)(=O)=O)ccc21 was read as eIF4E 4G PPI 8, Mcl-1 Bim block -6, 14-3-3 Bad PPI 30, Mcl1 Noxa PPI -146, Mcl1-Bid inh 46 and NCF1 inh -12.
For COc1ccccc1N1C(=O)C=C(Sc2nc(C)cc(C)n2)C1=O the results were eIF4E 4G PPI 14, 14-3-3 Bad PPI 11, Mcl1 Noxa PPI 54*, Mcl1-Bid inh -30 and NCF1 inh 18.
For O=C(CSc1nnc(-c2ccncc2)o1)NCc1ccccc1Cl the results were eIF4E 4G PPI 4, Mcl-1 Bim block 0, 14-3-3 Bad PPI -2, Mcl1 Noxa PPI 1, Mcl1-Bid inh 101* and NCF1 inh -3.
COc1ccc2c(c1)C=C([C@@H]1C[C@H]3CN(c4ccccc4)C(=O)[C@]34CCCN14)CO2 was read as eIF4E 4G PPI 5, Mcl-1 Bim block -7, 14-3-3 Bad PPI 56, Mcl1 Noxa PPI 3, Mcl1-Bid inh -18 and NCF1 inh 12.
Screening CN(C)c1cc[n+](CC(=O)Nc2ccc(OC(F)F)cc2)cc1 returned eIF4E 4G PPI 4, 14-3-3 Bad PPI 10, Mcl1 Noxa PPI -31, Mcl1-Bid inh -32 and NCF1 inh -16.
Screening Cc1sc(NC(=O)c2sc3nc4c(C)cccc4cc3c2N)c(C#N)c1C returned eIF4E 4G PPI -2, Mcl-1 Bim block 0, 14-3-3 Bad PPI 60, Mcl1 Noxa PPI 96*, Mcl1-Bid inh 97* and NCF1 inh -51.
For O=C(COC(=O)/C=C/c1cccs1)NC1CC1 the results were eIF4E 4G PPI -2, Mcl-1 Bim block -3, 14-3-3 Bad PPI -19, Mcl1 Noxa PPI 12, Mcl1-Bid inh -18 and NCF1 inh -6.
For O=C(NN=C1C2CC3CC1CC(Cl)(C3)C2)c1ccccn1 the results were eIF4E 4G PPI 2, Mcl-1 Bim block -1, 14-3-3 Bad PPI 9, Mcl1 Noxa PPI 67*, Mcl1-Bid inh 10 and NCF1 inh -6.
For COCCNC(=O)C(=O)NNS(=O)(=O)c1ccc2ccccc2c1 the results were eIF4E 4G PPI -3, Mcl-1 Bim block 0, 14-3-3 Bad PPI 8, Mcl1 Noxa PPI 19, Mcl1-Bid inh -19 and NCF1 inh 3.
CCN(CC)C(=O)CN(C)S(=O)(=O)c1cccc2nsnc12 was read as eIF4E 4G PPI 0, Mcl-1 Bim block -1, 14-3-3 Bad PPI -8, Mcl1 Noxa PPI -7, Mcl1-Bid inh 76* and NCF1 inh -6.
Screening O=C1[C@H]2[C@@H](C(=O)N1c1cccc3ccccc13)C1(C(=O)c3ccccc3C1=O)N1CCC[C@@H]21 returned eIF4E 4G PPI 3, Mcl-1 Bim block -6, 14-3-3 Bad PPI 9, Mcl1 Noxa PPI 64*, Mcl1-Bid inh -26 and NCF1 inh -11.
Screening CCOc1ccc(/C=N/NC(=O)c2cc(-c3cccn3C)n[nH]2)cc1 returned eIF4E 4G PPI 2, Mcl-1 Bim block -4, 14-3-3 Bad PPI -3, Mcl1 Noxa PPI 9, Mcl1-Bid inh -63 and NCF1 inh 2.
`CCN(CC)c1ccc(/C=N/Nc2ccccc2)c(O)c1` gave eIF4E 4G PPI 1, Mcl-1 Bim block 0, 14-3-3 Bad PPI -10, Mcl1 Noxa PPI 57*, Mcl1-Bid inh -123 and NCF1 inh -6.
Cc1cccc(OCCCCCn2ccnc2)c1 was read as eIF4E 4G PPI 5, Mcl-1 Bim block 3, 14-3-3 Bad PPI 70, Mcl1 Noxa PPI 16, Mcl1-Bid inh 51* and NCF1 inh -14.
For COC(=O)c1ccccc1NC(=O)c1cc(-c2ccc(O)cc2)on1 the results were eIF4E 4G PPI 0, Mcl-1 Bim block 0, 14-3-3 Bad PPI 19, Mcl1 Noxa PPI 68*, Mcl1-Bid inh 12 and NCF1 inh -14.
`CC(C)Sc1nc(N)c2c3c(sc2n1)CN(C)CC3` gave eIF4E 4G PPI -3, Mcl-1 Bim block -2, 14-3-3 Bad PPI 8, Mcl1 Noxa PPI 58*, Mcl1-Bid inh -14 and NCF1 inh -10.
`O=C(O)c1cccc(Cn2c(Cl)c(/C=N/NC(=O)c3cc4ccccc4cc3O)sc2=O)c1` gave eIF4E 4G PPI 6, 14-3-3 Bad PPI 9, Mcl1 Noxa PPI 87*, Mcl1-Bid inh 50 and NCF1 inh -59.
`CCCN(C(=O)c1cc2c(s1)CCC2)c1c(N)n(Cc2ccccc2)c(=O)[nH]c1=O` gave eIF4E 4G PPI 21, 14-3-3 Bad PPI 12, Mcl1 Noxa PPI 62*, Mcl1-Bid inh -24 and NCF1 inh 1.
For c1ccc2c(N3CCOCC3)nc(N3CCOCC3)nc2c1 the results were eIF4E 4G PPI 9, Mcl-1 Bim block 2, 14-3-3 Bad PPI 61, Mcl1 Noxa PPI 51*, Mcl1-Bid inh 66* and NCF1 inh -15.
CCN(CC)c1ccc(C=Nc2ccccc2)c(O)c1 was read as eIF4E 4G PPI 9, Mcl-1 Bim block 1, 14-3-3 Bad PPI -3, Mcl1 Noxa PPI 24, Mcl1-Bid inh -21 and NCF1 inh -19.
COc1ccc(N2CCN(C(c3cc(OC)ccc3OC)c3nnnn3CC3CCCO3)CC2)cc1 (centres undefined) was read as eIF4E 4G PPI 2, Mcl-1 Bim block -1, 14-3-3 Bad PPI 51, Mcl1 Noxa PPI 60*, Mcl1-Bid inh 15 and NCF1 inh 1.
COCc1cc(C)nc(SCC[N+](C)(C)CC(=O)Nc2cccc(C(F)(F)F)c2)c1C#N was read as eIF4E 4G PPI -1, Mcl-1 Bim block 0, 14-3-3 Bad PPI 0, Mcl1 Noxa PPI 10, Mcl1-Bid inh 5 and NCF1 inh -10.
O=C(O)c1cccc(Nc2cc(Cl)c3nonc3c2[N+](=O)[O-])c1 was read as eIF4E 4G PPI 2, Mcl-1 Bim block 5, 14-3-3 Bad PPI 9, Mcl1 Noxa PPI 27, Mcl1-Bid inh -21 and NCF1 inh -4.
N#C/C(=N\Nc1ccc(S(=O)(=O)N2CCc3ccccc32)cc1)C(N)=S was read as eIF4E 4G PPI -2, Mcl-1 Bim block 2, 14-3-3 Bad PPI -14, Mcl1 Noxa PPI 60*, Mcl1-Bid inh -7 and NCF1 inh -24.
